In PubChem BioAssay (NCI):
Compounds without any hit were thinned out: in the full panel of roughly 83,000, 20% have a hit.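 In brief: 96-well plates, 48 h treatment, single concentration, percent growth endpoint.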 Values without a mark were called inactive. Active and inactive are the calls of the source. How the source made its calls: active means growth percent below 10; inactive means the rest.

How the values were obtained:
Test in all cases: NCI-60 one-dose screen, 48 h (100 = growth as untreated, 0 = no growth, -100 = all killed)
[1] = test system: NCI-H23 lung; conditions: 10 µM unless noted
[2] = test system: NCI-H226 lung; conditions: 10 µM unless noted
[3] = test system: NCI-H322M lung; conditions: 10 µM unless noted
[4] = test system: HOP-62 NSCLC; conditions: 10 µM unless noted
[5] = test system: NCI-H460 lung; conditions: 10 µM unless noted
[6] = test system: HOP-92 NSCLC; conditions: 10 µM unless noted
[7] = test system: NCI-H522 lung; conditions: 10 µM unless noted
[8] = test system: A549/ATCC NSCLC; conditions: 10 µM unless noted
[9] = test system: 786-0 renal; conditions: 10 µM unless noted
[10] = test system: COLO 205 colon; conditions: 10 µM unless noted
[11] = test system: DU-145 prostate; conditions: 10 µM unless noted
[12] = test system: K-562 leukemia; conditions: 10 µM unless noted
[13] = test system: MALME-3M melanoma; conditions: 10 µM unless noted
[14] = test system: MDA-MB-231 breast; conditions: 10 µM unless noted
[15] = test system: RXF 393 renal; conditions: 10 µM unless noted
[16] = test system: SF-268 CNS; conditions: 10 µM unless noted
[17] = test system: SF-295 CNS; conditions: 10 µM unless noted
[18] = test system: SF-539 CNS; conditions: 10 µM unless noted
[19] = test system: UACC-257 melanoma; conditions: 10 µM
[20] = test system: M14 melanoma; conditions: 10 µM unless noted

SMILES | growth [1] | growth [2] | growth [3] | growth [4] | growth [5] | growth [6] | growth [7] | growth [8] | growth [9] | growth [10] | growth [11] | growth [12] | growth [13] | growth [14] | growth [15] | growth [16] | growth [17] | growth [18] | growth [19] | growth [20]
Clc1nc(-c2cccnc2)nc2sc3c(c12)CCCCCC3 | 99.5% | 98.6% | 102% | 97.5% | 107% | 86.2% | 85.7% | 94.8% | 101% | 107% | 109% | 101% | 103% | 97.7% | 116% | 95.7% | 92.9% | 96.6% | 93.1% | 107%
Nc1c(C(=O)Nc2c(Cl)cccc2Cl)sc2nc3c(cc12)CCCCC3 | 78.4% | 61.8% | 85.4% | 53.9% | 54.9% | 59.4% | 40.1% | 50.3% | 59.8% | 45.3% | 70.4% | 24.1% | 61.5% | 63.4% | 3.29% (active) | 60.5% | 54.4% | 38.2% | 50.7% | 43.8%
CC(=O)OC[Si](C)(C)c1ccccc1 | 112% | 95.9% | 109% | 110% | 103% | 92.1% | 103% | 95.8% | 96.9% | 117% | 113% | 102% | 110% | 105% | 107% | 103% | 91.6% | 96.2% | 92.3% | 97.8%
COc1cc(C2C=C(C)N=C3SC=C(C)N32)cc(OC)c1OC (stereo not given) | -27.7% (active) | 2.75% (active) | 13.6% | -62.1% (active) | -39% (active) | -32.4% (active) | -87.1% (active) | -19.2% (active) | -69% (active) | -75.9% (active) | -26.7% (active) | 2.16% (active) | -54% (active) | -23.5% (active) | -89.7% (active) | -16.9% (active) | -1.7% (active) | -40.4% (active) | -38.9% (active) | -52.5% (active)
O=C(CNc1c(Cl)cccc1Cl)Nc1ccc(-c2nc3ccccc3s2)cc1 | 40.9% | 54.4% | 94.6% | 118% | 91.2% | 94.2% | -93.4% (active) | 85.7% | 24.1% | 87.7% | 85.7% | 10.5% | -50% (active) | 56.9% | 86.6% | 46.2% | 97.4% | 79.9% | 96.5% | 55.7%
Nc1c(C(=O)Nc2ccccc2)sc2nc3c(cc12)CCC3 | 87.9% | 85.3% | 101% | 96.4% | 91% | 55.6% | 83.9% | 91.2% | 101% | 108% | 96.8% | 35.4% | 77.9% | 80.7% | 95.4% | 94% | 106% | 80.2% | 90.5% | 69.7%
COC1=CC(c2ccc[nH]2)=N/C1=C\c1[nH]c(C)c(CCCn2cc(CCCCCCCCC[C@@H]3Cc4cc(O)ccc4C4CC[C@]5(C)[C@@H](O)CC[C@H]5C43)nn2)c1C (stereo not given in full) | 49.9% | 68.2% | 44.6% | 60.3% | 37.3% | 25.8% | 24.5% | 48.3% | 63.9% | 35.8% | 33.3% | 28% | 137% | -12.8% (active) | 28.1% | 58.2% | 65.2% | 59.1% | 98.5% | 74%
COc1ccc(/C=C/c2cc(N3CCOCC3)c3cc(F)c(F)cc3n2)cc1OC | 42.3% | 34.8% | 30% | 63.9% | 25.2% | 49.7% | 7.5% (active) | 44.6% | 40.8% | 11.8% | 48.3% | 28.9% | 49.3% | 45.9% | 52.2% | 31.4% | 31.4% | 28.9% | 45.4% | 31.6%
Nc1c(C(=O)Nc2cccc(C(F)(F)F)c2)sc2nc3c(cc12)CCCCCC3 | 8.82% (active) | 5.69% (active) | 10.6% | -1.22% (active) | 4.27% (active) | -14.2% (active) | 36.2% | -45.2% (active) | -71.7% (active) | 48.5% | 20.8% | 17% | -20.6% (active) | -12.9% (active) | -49.1% (active) | 12.7% | 2.51% (active) | -86.9% (active) | 7.85% (active) | 47.1%
Cc1cc2c(c(=O)o1)C(c1ccc(OC(=O)N3CCOCC3)cc1)C(C#N)=C(N)O2 (stereo not given) | 97.4% | 104% | 93.1% | 89.6% | 107% | 113% | 98.9% | 100% | 99.2% | 118% | 112% | 98.6% | 126% | 116% | 114% | 114% | 100% | 96.5% | 98.2% | 110%
Cc1ccc(C(=O)c2sc3nc4c(cc3c2N)CCCC4)c(C)c1 | 35.1% | 60.1% | 29.5% | 39.6% | 14% | 27.4% | -0.883% (active) | 19.2% | 35.2% | 3.68% (active) | 6.18% (active) | 11.9% | 27% | 21.3% | -16% (active) | 44.1% | -4.3% (active) | -25% (active) | 57.6% | 30.6%
CCN(C(=O)c1cc2ncccc2[nH]1)[C@H]1CCC[C@@H](NCc2cccc(F)c2)C1 | 97.4% | 101% | 80.6% | 105% | 105% | 92.1% | 89.8% | 102% | 110% | 18.7% | 104% | 105% | 92% | 91.4% | 95.1% | 102% | 102% | 98.5% | 107% | 113%
COc1cc(Cn2c(SCC(=O)Nc3cc(OC)c(OC)c(OC)c3)nc3ccccc3c2=O)cc(OC)c1OC | 77.1% | 57.7% | 82.1% | 42.8% | 57.8% | 39.8% | 34% | 62.9% | 73.6% | 109% | 94.6% | 97.4% | 82.8% | 58.2% | 61.6% | 54.7% | 85.9% | 66.1% | 102% | 95%
Cc1ccc(Cn2c(-c3nonc3N)nc3ccccc32)cc1 | 83.3% | 82.7% | 86% | 76.5% | 71.4% | 77.6% | 66.4% | 57.3% | 92.3% | 80% | 100% | 12.9% | 81.6% | 83.5% | 82.1% | 81.5% | 82.3% | 80.4% | 89.6% | 66.4%
CCNCc1ccncc1 | 105% | 103% | 104% | 104% | 102% | 107% | 91% | 99.4% | 97.7% | 106% | 108% | 94.5% | 101% | 114% | 112% | 106% | 102% | 103% | 96.3% | 94.5%
